# Data: PubChem BioAssay (EPA / NIEHS)
# Active and inactive are the calls of the source. How the source made its calls: active means hit-call score of the fitted dose curve at least 0.9, where 1 is the maximum; inactive means score below 0.9.
# Assays:
# Details in all cases: mRNA level, 48 h; actives raise or lower the signal
# [1] = read-out: DNA damage-inducible transcript 3 (DDIT3), DDIT3 (gene 1649); test: LTEA_HepaRG_DDIT3: Life Technologies and Expression Analysis (LTEA) Assay for DNA damage-inducible transcript 3 (DDIT3) using HepaRG (AID 2283488)
# How it was run: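 Cells are human HepaRG liver cells treated for 48 h with eight half-log concentrations up to 100 uM in 0.5% DMSO. Transcript levels come from qRT-PCR normalized to three housekeeping genes, with activity fitted in both directions relative to vehicle.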
# [2] = read-out: Early growth response protein 1 (EGR1) transcription factor, EGR1 (gene 1958); test: LTEA_HepaRG_EGR1: Life Technologies and Expression Analysis (LTEA) Assay for Early growth response protein 1 (EGR1) transcription factor using HepaRG (AID 2283490)
# How it was run: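 EGR1 expression change in human HepaRG after 48 h chemical exposure, assessed by housekeeping-normalized qRT-PCR; concentration-response up to 100 uM, fitted in both directions against DMSO controls.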
# [3] = read-out: Ezrin (EZR), EZR (gene 7430); test: LTEA_HepaRG_EZR: Life Technologies and Expression Analysis (LTEA) Assay for Ezrin (EZR) using HepaRG (AID 2283491)
# How it was run: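 HepaRG, 48 h chemical exposure, 8-pt half-log series from 100 uM, 0.5% DMSO vehicle, duplicates. Read-out: EZR mRNA by TaqMan qRT-PCR (Fluidigm array), housekeeping-normalized; bidirectional curve fit vs DMSO baseline.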
# [4] = read-out: Cytochrome P450 3A7 (Homo sapiens) (UniProt P24462); test: LTEA_HepaRG_CYP3A7: Life Technologies and Expression Analysis (LTEA) Assay for CYP3A7 using HepaRG (AID 2283492)
# How it was run: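 qRT-PCR of CYP3A7 in HepaRG lysates after 48 h treatment; concentration-response (8 points, max 100 uM) analysed bidirectionally relative to 0.5% DMSO controls.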
# [5] = read-out: CYP3A5 (gene 1577); test: LTEA_HepaRG_CYP3A5: Life Technologies and Expression Analysis (LTEA) Assay for CYP3A5 using HepaRG (AID 2283493)
# How it was run: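 Human HepaRG hepatic cells receive 48 h chemical treatment at eight concentrations (half-log steps from 100 uM) in 0.5% DMSO. Expression of CYP3A5 is quantified by Fluidigm qRT-PCR and normalized to three reference genes.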
# [6] = read-out: Fatty Acid-Binding Protein 1 (FABP1), FABP1 (gene 2168); test: LTEA_HepaRG_FABP1: Life Technologies and Expression Analysis (LTEA) Assay for Fatty Acid-Binding Protein 1 (FABP1) using HepaRG (AID 2283494)
# How it was run: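 Values reflect bidirectional concentration-response fitting of FABP1 mRNA change against 0.5% DMSO controls. Human HepaRG cultures received eight half-log doses (top 100 uM) for 48 h; expression quantified by TaqMan qRT-PCR with housekeeping-gene normalization.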
# [7] = read-out: Cytochrome P450 4A22 (Homo sapiens) (UniProt Q5TCH4); test: LTEA_HepaRG_CYP4A22: Life Technologies and Expression Analysis (LTEA) Assay for Cytochrome P450 4A22 (CYP4A22) using HepaRG (AID 2283495)
# How it was run: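 Concentration-response (8 points, max 100 uM, 0.5% DMSO) in human HepaRG liver cells after 48 h exposure. CYP4A22 mRNA by TaqMan qRT-PCR with housekeeping-gene normalization.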
# [8] = read-out: Cytochrome P450 7A1 (Homo sapiens) (UniProt P22680); test: LTEA_HepaRG_CYP7A1: Life Technologies and Expression Analysis (LTEA) Assay for Cytochrome P450 7A1 (CYP7A1) using HepaRG (AID 2283496)
# How it was run: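 HepaRG, 48 h exposure, 8-pt half-log series from 100 uM, 0.5% DMSO vehicle, duplicates. Readout: TaqMan qRT-PCR mRNA vs three housekeeping genes; bidirectional curve fit against DMSO baseline.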
# [9] = read-out: Glutathione S-Transferase (GSTA2), GSTA2 (gene 2939); test: LTEA_HepaRG_GSTA2: Life Technologies and Expression Analysis (LTEA) Assay for Glutathione S-Transferase (GSTA2) using HepaRG (AID 2283497)
# How it was run: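 Oxidative-stress marker GSTA2 is quantified by TaqMan qRT-PCR in HepaRG cultures treated 48 h across an eight-point range to 100 uM. Expression is normalized to endogenous controls and compared with 0.5% DMSO vehicle.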
# [10] = read-out: Glutamate-cysteine ligase catalytic (GCLC), GCLC (gene 2729); test: LTEA_HepaRG_GCLC: Life Technologies and Expression Analysis (LTEA) Assay for Glutamate-cysteine ligase catalytic (GCLC) using HepaRG (AID 2283498)
# How it was run: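 Oxidative-stress marker GCLC is measured as mRNA change in human HepaRG liver cells after 48 h chemical treatment in 0.5% DMSO, eight concentrations from 100 uM. Activity is fitted bidirectionally against vehicle.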
# [11] = read-out: growth arrest and DNA damage 45 (GADD45G), GADD45G (gene 10912); test: LTEA_HepaRG_GADD45G: Life Technologies and Expression Analysis (LTEA) Assay for growth arrest and DNA damage 45 (GADD45G) using HepaRG (AID 2283499)
# How it was run: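 Concentration-response in HepaRG: 48 h dosing, 0.5% DMSO, highest level 100 uM. GADD45G expression by qRT-PCR, normalised to endogenous controls; bidirectional fit to DMSO.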
# [12] = read-out: Glutamate-cysteine ligase regulatory (GCLM), GCLM (gene 2730); test: LTEA_HepaRG_GCLM: Life Technologies and Expression Analysis (LTEA) Assay for Glutamate-cysteine ligase regulatory (GCLM) using HepaRG (AID 2283500)
# How it was run: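 Endpoint is GCLM transcript level by qRT-PCR, normalized to three housekeeping genes, after 48 h chemical exposure of human HepaRG cells (0.5% DMSO vehicle, top 100 uM, half-log dilutions). Fitting was bidirectional relative to DMSO.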
# [13] = read-out: Glutathione S-transferase M3 (GSTM3), GSTM3 (gene 2947); test: LTEA_HepaRG_GSTM3: Life Technologies and Expression Analysis (LTEA) Assay for Glutathione S-transferase M3 (GSTM3) using HepaRG (AID 2283501)
# How it was run: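 Expression of GSTM3 is determined by qRT-PCR in human liver HepaRG cells treated 48 h with an 8-point half-log range from 100 uM in 0.5% DMSO.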
# [14] = read-out: Heat shock 70 kDa protein 1 (HSPA1A), gene 3303; test: LTEA_HepaRG_HSPA1A: Life Technologies and Expression Analysis (LTEA) Assay for Heat shock 70 kDa protein 1 (HSPA1A) using HepaRG (AID 2283502)
# How it was run: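 Cells were plated and cultured for 48 h, then switched to serum-free induction medium. Chemicals were added at eight half-log concentrations up to 100 uM for 48 h. RNA was then isolated and HSPA1A measured by qRT-PCR with bidirectional curve fitting against DMSO.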
# [15] = read-out: Hypoxia-inducible factor 1-alpha (Homo sapiens) (UniProt Q16665); test: LTEA_HepaRG_HIF1A: Life Technologies and Expression Analysis (LTEA) Assay for Hypoxia-inducible factor 1 (HIF1A) Trancription factor using HepaRG (AID 2283503)
# How it was run: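 HIF1A transcript level read by qRT-PCR (ACTB, GAPDH, POLR2A normalization) after 48 h chemical exposure of HepaRG cultures. Eight half-log concentrations, top 100 uM, 0.5% DMSO vehicle, duplicates; bidirectional curve fit against DMSO baseline.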
# [16] = read-out: 3-Hydroxy-3-Methylglutaryl-CoA Synthase 2 (HMGCS2), HMGCS2 (gene 3158); test: LTEA_HepaRG_HMGCS2: Life Technologies and Expression Analysis (LTEA) Assay for 3-Hydroxy-3-Methylglutaryl-CoA Synthase 2 (HMGCS2) using HepaRG (AID 2283504)
# How it was run: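 This steatosis marker was read as HMGCS2 mRNA change in HepaRG cells treated 48 h with up to 100 uM chemical. Normalisation used housekeeping genes; activity in either direction was fitted relative to 0.5% DMSO vehicle.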
# [17] = read-out: HGF (gene 3082); test: LTEA_HepaRG_HGF: Life Technologies and Expression Analysis (LTEA) Assay for Hepatocyte Growth Facto (HGF) using HepaRG (AID 2283505)
# How it was run: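 Using HepaRG monolayers kept in 0.5% DMSO, chemicals were tested in duplicate over eight half-log concentrations from 100 uM for 48 h. Endpoint: HGF mRNA change relative to DMSO, normalized to ACTB/GAPDH/POLR2A.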
# [18] = read-out: Insulin Like Growth Factor 1 (IGF1), IGF1 (gene 3479); test: LTEA_HepaRG_IGF1: Life Technologies and Expression Analysis (LTEA) Assay for Insulin Like Growth Factor 1 (IGF1) using HepaRG (AID 2283506)
# How it was run: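 Cells are thawed, plated and cultured 48 h, then exposed in duplicate to chemical (highest 100 uM, half-log steps, 0.5% DMSO) for another 48 h. Total RNA is analysed by Fluidigm qRT-PCR for IGF1 expression relative to vehicle.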
# [19] = read-out: Intercellular Adhesion Molecule 1 (ICAM1), ICAM1 (gene 3383); test: LTEA_HepaRG_ICAM1: Life Technologies and Expression Analysis (LTEA) Assay for Intercellular Adhesion Molecule 1 (ICAM1) using HepaRG (AID 2283507)
# How it was run: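 Using the human liver line HepaRG, compounds are tested in duplicate over 48 h at concentrations up to 100 uM. Expression is determined by TaqMan qRT-PCR, normalized to endogenous controls, and analysed relative to 0.5% DMSO vehicle.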
# [20] = read-out: Pro-epidermal growth factor (Homo sapiens) (UniProt P01133); test: LTEA_HepaRG_EGF: Life Technologies and Expression Analysis (LTEA) Assay for Epidermal growth factor (EGF) using HepaRG (AID 2283489)
# How it was run: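 Concentration-response mRNA assay: HepaRG cells dosed 48 h (max 100 uM, 0.5% DMSO), EGF measured by qRT-PCR and normalized to ACTB/GAPDH/POLR2A.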
# Cytochrome P450 3A7 (Homo sapiens), sequence (P24462 whole entry, looked up): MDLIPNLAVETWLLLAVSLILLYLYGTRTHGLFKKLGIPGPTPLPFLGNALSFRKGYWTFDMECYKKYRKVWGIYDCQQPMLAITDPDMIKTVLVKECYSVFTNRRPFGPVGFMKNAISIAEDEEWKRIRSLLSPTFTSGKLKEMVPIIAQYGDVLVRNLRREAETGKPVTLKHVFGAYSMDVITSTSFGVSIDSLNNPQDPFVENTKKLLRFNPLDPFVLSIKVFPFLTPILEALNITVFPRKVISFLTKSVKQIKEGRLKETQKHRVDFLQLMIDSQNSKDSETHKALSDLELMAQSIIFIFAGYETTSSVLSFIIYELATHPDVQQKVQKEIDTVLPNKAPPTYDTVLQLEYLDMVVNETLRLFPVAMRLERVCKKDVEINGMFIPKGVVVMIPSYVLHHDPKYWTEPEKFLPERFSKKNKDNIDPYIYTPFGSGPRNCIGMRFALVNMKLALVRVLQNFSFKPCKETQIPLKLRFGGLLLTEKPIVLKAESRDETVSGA
# Hypoxia-inducible factor 1-alpha (Homo sapiens), sequence (Q16665 whole entry, looked up): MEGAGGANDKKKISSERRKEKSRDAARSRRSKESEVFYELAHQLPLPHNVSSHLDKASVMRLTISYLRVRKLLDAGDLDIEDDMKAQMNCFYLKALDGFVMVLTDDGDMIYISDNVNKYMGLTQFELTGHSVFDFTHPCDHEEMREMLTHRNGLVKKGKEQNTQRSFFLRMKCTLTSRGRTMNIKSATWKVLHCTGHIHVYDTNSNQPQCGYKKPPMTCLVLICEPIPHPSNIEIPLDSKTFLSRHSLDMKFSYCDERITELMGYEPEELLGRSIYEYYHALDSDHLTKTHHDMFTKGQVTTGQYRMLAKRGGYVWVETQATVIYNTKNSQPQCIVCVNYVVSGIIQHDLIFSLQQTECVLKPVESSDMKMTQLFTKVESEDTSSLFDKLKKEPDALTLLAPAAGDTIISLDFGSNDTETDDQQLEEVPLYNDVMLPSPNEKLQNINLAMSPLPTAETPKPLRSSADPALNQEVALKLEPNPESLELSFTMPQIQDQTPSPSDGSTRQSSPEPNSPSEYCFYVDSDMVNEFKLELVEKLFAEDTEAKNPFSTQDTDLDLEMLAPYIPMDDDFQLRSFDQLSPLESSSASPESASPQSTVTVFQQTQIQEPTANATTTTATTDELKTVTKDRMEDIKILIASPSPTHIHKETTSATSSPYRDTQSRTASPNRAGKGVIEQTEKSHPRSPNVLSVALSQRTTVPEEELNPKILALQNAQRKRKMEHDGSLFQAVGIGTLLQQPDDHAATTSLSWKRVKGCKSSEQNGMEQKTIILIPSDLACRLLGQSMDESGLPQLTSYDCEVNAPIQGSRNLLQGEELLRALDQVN
smiles,measurement,setting,value
CCCCOCCO,outcome,[1],inactive
same,outcome,[2],inactive
same,outcome,[3],inactive
same,outcome,[4],inactive
same,outcome,[5],inactive
same,outcome,[6],inactive
same,outcome,[7],inactive
same,outcome,[8],inactive
same,outcome,[9],inactive
same,outcome,[10],inactive
same,outcome,[11],inactive
same,outcome,[12],inactive
same,outcome,[13],inactive
same,outcome,[14],inactive
same,outcome,[15],inactive
same,outcome,[16],inactive
same,outcome,[17],inactive
same,outcome,[18],inactive
same,outcome,[19],inactive
OC1CCC(C2CCCCC2)CC1 (centres undefined),outcome,[1],inactive
same,outcome,[20],inactive
same,outcome,[2],inactive
same,outcome,[3],inactive
same,outcome,[4],inactive
same,outcome,[6],inactive
same,outcome,[7],inactive
same,outcome,[8],inactive
same,outcome,[9],inactive
same,outcome,[10],inactive
same,outcome,[11],inactive
same,outcome,[12],inactive
same,outcome,[13],inactive
same,outcome,[14],inactive
same,outcome,[15],inactive
same,outcome,[16],inactive
same,outcome,[17],inactive
same,outcome,[18],inactive
same,outcome,[19],inactive
ClC1=C(Cl)C(Cl)(Cl)C(Cl)=C1Cl,outcome,[1],inactive
same,outcome,[20],inactive
same,outcome,[2],inactive
same,outcome,[3],inactive
same,outcome,[4],inactive
same,outcome,[6],inactive
same,outcome,[7],inactive
same,outcome,[8],inactive
same,outcome,[9],inactive
same,outcome,[10],inactive
same,outcome,[11],inactive
same,outcome,[12],inactive
same,outcome,[13],inactive
same,outcome,[14],inactive
same,outcome,[15],inactive
same,outcome,[16],inactive
same,outcome,[17],inactive
same,outcome,[18],inactive
same,outcome,[19],inactive
O=[N+]([O-])c1ccc(O)cc1,outcome,[1],inactive
same,outcome,[2],inactive
same,outcome,[3],inactive
same,outcome,[4],inactive
same,outcome,[5],inactive
same,outcome,[6],inactive
same,outcome,[7],inactive
same,outcome,[8],inactive
same,outcome,[9],inactive
same,outcome,[10],inactive
same,outcome,[11],inactive
same,outcome,[12],inactive
same,outcome,[13],inactive
same,outcome,[14],inactive
same,outcome,[15],inactive
same,outcome,[16],inactive
same,outcome,[17],inactive
same,outcome,[18],inactive
same,outcome,[19],inactive
O=C(O)Cc1cc(I)c(Oc2cc(I)c(O)c(I)c2)c(I)c1,AC50,[1],51.9 µM (active)
same,AC50,[2],51.6 µM (active)
same,outcome,[3],inactive
same,AC50,[4],45.4 µM (active)
same,AC50,[5],26.7 µM (active)
same,AC50,[6],62 µM (active)
same,AC50,[7],54.5 µM (active)
same,AC50,[8],48.2 µM (active)
same,AC50,[9],56.7 µM (active)
same,AC50,[10],57.9 µM (active)
same,AC50,[11],7.52 µM (active)
same,outcome,[12],inactive
same,AC50,[13],33.5 µM (active)
same,AC50,[14],54 µM (active)
same,AC50,[15],21.5 µM (active)
same,AC50,[16],49.5 µM (active)
same,AC50,[17],52.7 µM (active)
same,outcome,[18],inactive
same,AC50,[19],54.8 µM (active)
CC(C)(C)c1ccc(O)c(C(C)(C)C)c1,outcome,[1],inactive
same,outcome,[2],inactive
same,outcome,[3],inactive
same,outcome,[4],inactive
same,outcome,[5],inactive
same,outcome,[6],inactive
same,outcome,[7],inactive
same,outcome,[8],inactive
same,outcome,[9],inactive
same,outcome,[10],inactive
same,outcome,[11],inactive
same,outcome,[12],inactive
same,outcome,[13],inactive
same,outcome,[14],inactive
same,outcome,[15],inactive
same,outcome,[16],inactive
same,outcome,[17],inactive
same,outcome,[18],inactive
same,outcome,[19],inactive
